# According to PubChem BioAssay (NCI):
# This is part of a sample that, as a whole, favours compounds with a hit. Of some 83,000 tested, about 20% had one in any assay.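 Percent growth is the endpoint: 0 to 100 indicates growth inhibition (40 means 60% inhibition), 0 means no net growth, and negative values indicate cell death.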 A number with no mark means an inactive call. Calls of active or inactive are those of the source.
# System: OVCAR-4 ovarian
# Assay: NCI-60 one-dose screen, 48 h (100 = growth as untreated, 0 = no growth, -100 = all killed)
# Settings: 10 µM
# Description: Growth inhibition of the OVCAR-4 human tumor cell line is measured as a screen for anti-cancer activity. Cells are grown in 96 well plates and exposed to the test compound for 48 hours. Compounds are tested at a single concentration, which is 10^-5 M for most compounds. The reported endpoint is percent growth (GI% or GIPRCNT), where numbers from 0 - 100% represent growth inhibition, and numbers from -100% - 0 represent cell death. For example, a value of 40 represents 60% growth inhibition. A value of 0 means no net growth occurred over the course of the experiment. A value of -40 indicates 40% of cells at the beginning of the experiment died by the end of the experiment. A value of -100 means all cells are dead at the end of the experiment.
# NCI-60 Human Tumor Cell Lines Screen was performed using the standard one-dose NCI protocol, which is described in more detail at https://dtp.cancer.gov/discovery_development/nci-60/default.htm.
# Compounds with GIPRCNT values below 10 were considered active. Activity score was based on GIPRCNT using the following formula: […]
# Score is 0 for GIPRCNT values of 100 or above, 50 for GIPRCNT values of 0, and 100 for GIPRCNT values of -100.
row,SMILES,growth
1,C[n+]1c2ccccc2nc2ccccc21,21.9%
2,CSc1ccc(-c2cc(-c3ccc(NC(=O)CCCN4CCCC4)cc3)nc(-c3ccc(NC(=O)CCCN4CCCC4)cc3)c2)cc1,67.3%
3,C#CC(C)(O)[C@@H]1C[C@H](CC(=O)O)C1(C)C (stereo not given in full),117%
4,Nc1nc(Cl)nc2c1ncn2C1O[C@H](CO)[C@@H](O)[C@@H]1F (stereo not given in full),80.2%
5,O=C1NC(=O)c2c(CCCSc3nc4ccccc4c(=O)n3CCc3ccccc3)cccc21,60.7%
6,COc1ccc2nc(Cl)c(Cn3nnc(Cc4ccccc4)n3)cc2c1,19.7%
7,C/C=C/C1=CN2C(=O)c3cc(OC4OC(C)C(NC)C(C)(O)C4O)c(C)c(O)c3N=C[C@@H]2C1 (stereo not given in full),6.69% (active)
8,O=c1[nH]c(=O)n(C2C[C@H](O)[C@@H](CO)O2)cc1C(F)(F)F (stereo not given in full),114%
9,O=C(CCCCNC(=O)c1nc(-c2ccccc2)n(-c2ccccc2)n1)NO,90.6%
10,NC(CSC(c1ccccc1)(c1ccccc1)c1cccc2ccccc12)C(=O)O (stereo not given),95.4%
11,O=C(CCC(C(=O)c1ccccc1)c1ccccc1)c1ccccc1 (stereo not given),91.2%
12,OC(CNc1ccnc2cc(Cl)ccc12)CNC1CCCCC1 (stereo not given),76%
13,CN(C)CCCOc1cccc(NC2=C(Cl)C(=O)C(Nc3cccc(OCCCN(C)C)c3)=C(Cl)C2=O)c1,-98.8% (active)
14,NS(=O)(=O)c1ccc(N2N=C(c3ccccc3)CCC2=O)cc1,95.8%
15,C[C@@H](O)[C@H]1C(=O)N2C(C(=O)O)=C(SCCN=CN)C[C@H]12,-2.15% (active)
16,COc1ccc(Cl)cc1Nc1nc(C(F)(F)F)ccc1C(=O)N/N=C/c1ccc(Cl)cc1,27.6%
17,CC(C)(C)c1ccc(S(=O)(=O)N[C@H]2CC[C@H]3[C@@H]4CCc5cc(OS(=O)(=O)O)ccc5[C@H]4CC[C@]23C)cc1,53.4%
18,Cc1cc(Cl)ccc1Nc1nc(C(F)(F)F)ccc1C(=O)N/N=C/c1c(Cl)cccc1Cl,7.14% (active)
19,c1cnc2[nH]cc(-c3nc(-c4ccsc4)cs3)c2c1,93%
20,CC(=O)N[C@H](C(=O)N[C@@H](CCCNC(=N)N)C(=O)N[C@@H](CCCCN)C(=O)N[C@@H](CCCNC(=N)N)C(=O)NC(C(=O)N[C@@H](CC(C)C)C(=O)N[C@@H](CCCNC(=N)N)C(=O)N[C@@]1(C)CCC/C=C\CCC[C@@](C)(C(=O)N[C@@H](CCCNC(=N)N)C(=O)N[C@@H](CCC(=O)O)C(=O)N[C@@H](CC(C)C)C(=O)N[C@H](C(=O)N[C@@H](CCC(=O)O)C(N)=O)C(C)C)NC(=O)[C@H](CCC(N)=O)NC(=O)[C@H](CC(C)C)NC(=O)[C@H](CC(C)C)NC1=O)[C@@H](C)O)C(C)C (stereo not given in full),75.9%

row,SMILES,growth
1,O=C(c1ccccc1)N(C(=O)c1ccccc1)N1CCCC1,106%
2,Cc1cc(C)nc(NS(=O)(=O)c2ccc(Nc3nc4nc(NCc5ccccc5)nc(-c5ccc(O)cc5)c4c(=O)[nH]3)cc2)n1,18.3%
3,COc1ccc(C(=O)c2cc3c(OC)c(OC)c(OC)cc3[nH]2)cc1,62.7%
4,Nc1ccc(/C=N/Nc2ccnc3c(O)cccc23)c2cccnc12,30.5%
5,C/C=C/CSC(C)(C)C(=O)NC,117%
6,O=[N+]([O-])c1ccc2ncccc2c1Cl,90.2%
7,COc1ccccc1N1CCCSC1=Nc1ccccc1,151%
8,CCCCN1C(=O)CC(SC2CC(=O)N(CCCC)C2=O)C1=O (stereo not given),109%
9,O=C(CCCCC(=O)Oc1c(Cl)cc(Cl)cc1[N+](=O)[O-])Oc1c(Cl)cc(Cl)cc1[N+](=O)[O-],104%
10,CC(C)N(CCOc1ccc(-c2nc3sccn3c2-c2ccnc(S(C)(=O)=O)n2)cc1)C(C)C,72%
11,Cc1ccc(NCCN(C)CC(C)O)c2c(=O)c3ccccc3sc12 (stereo not given),59.9%
12,O=C1/C(=C/c2cccc(F)c2)Cc2ccccc21,97.5%
13,Cc1ccc(-n2nnnc2N)c(C)c1,99%
14,CC(=O)C1N=NCC1c1ccccc1 (stereo not given),106%
15,NC(=O)c1cccc(-n2ccc3cc(NC(=O)Nc4ccc(Cl)c(C(F)(F)F)c4)ccc32)n1,77.6%
16,COc1cc(-c2nn(-c3cccc(NC(=O)NCCNC(=O)c4cccc(C(F)(F)F)c4)c3)cc2-c2ccncc2)ccc1Cl,49.4%
17,Cc1ccccc1N1C(=O)c2cc(S(N)(=O)=O)c(Cl)cc2NC1C (stereo not given),111%
18,CC1CCCC(C(=O)O)C1C(=O)O (stereo not given),103%
19,CCOC(=O)c1cc(C(=O)c2ccc(Cl)cc2)n2ccc(-c3cc[n+](CC(=O)c4ccc(OC)cc4)cc3)cc12,29.7%
20,COc1cc(C)ccc1Oc1nc(Nc2ccc(N3CCOCC3)cc2)ncc1NC(=O)Nc1cc(C(F)(F)F)cc(C(F)(F)F)c1,66.3%
